Autofluor counter – flagged as autofluorescent in microsphere protease counterscreen; compound autofluorescence counterscreen, microsphere flow cytometry; hits give high values; fluorescence intensity (no concentration beside the values); 3.1% of 360,000 active; AID 624483; in the data active means fluorescence intensity above about 16000; inconclusive means no clear call, values can overlap the other calls
BoNT A protease – BoNT A light chain protease inhibition. multiplex microsphere protease substrate cleavage, flow cytometry. inhibition, % at 10 µM. 0.17% of 360,000 active. AID 588499; further: plate controls were buffer without enzyme for full effect and enzyme alone for no effect
GDH-TPI inh – counter-screen for M. tuberculosis FBA inhibitors: GDH-TPI coupled enzymes | inhibition, % at 4.8 µM | GDH-TPI coupled enzyme counterscreen, NADH absorbance | 1.2% of 360,000 active | AID 588335; in the data active means inhibition above about 30%;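 further: 0% = DMSO wells and 100% = wells lacking the enzyme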
BoNT-F LC inh – inhibitors of Botulinum neurotoxin F light chain protease; inhibition, % at 10 µM; Multiplex microsphere protease cleavage assay, flow cytometry; AID 588497; 0.22% of 360,000 active; in the data active means inhibition above about 35%, passing the limit was not always enough; inconclusive means no clear call, values can overlap the other calls; further: plate controls were buffer without enzyme for full effect and enzyme alone for no effect
FBA Mtb inh – inhibitors of M. tuberculosis fructose-bisphosphate aldolase. purified M. tuberculosis FBA, fluorescence read-out. inhibition, % at 1 µM. 2.3% of 360,000 active. AID 588726; in the data active means inhibition above about 27%;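 further: 0% = vehicle and 100% = reference inhibitor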
Target sequence (P9WQA3 whole entry, looked up): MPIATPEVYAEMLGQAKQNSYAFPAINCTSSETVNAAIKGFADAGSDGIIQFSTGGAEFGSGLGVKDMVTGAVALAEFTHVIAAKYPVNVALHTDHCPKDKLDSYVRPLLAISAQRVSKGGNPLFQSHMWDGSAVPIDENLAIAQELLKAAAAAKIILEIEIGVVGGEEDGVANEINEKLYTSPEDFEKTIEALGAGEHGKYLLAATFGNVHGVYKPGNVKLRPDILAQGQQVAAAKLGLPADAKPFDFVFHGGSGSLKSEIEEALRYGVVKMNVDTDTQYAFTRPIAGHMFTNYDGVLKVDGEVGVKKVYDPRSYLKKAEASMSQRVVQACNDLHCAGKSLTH
Anthrax LF prot – blocks Bacillus anthracis lethal factor protease. multiplex microsphere protease cleavage assay, LF. inhibition, % at 10 µM. 0.12% of 360,000 active. AID 588501; further: plate controls were buffer without enzyme for full effect and enzyme alone for no effect
BoNT-A LC CP1 – blocks botulinum neurotoxin A light chain protease; inhibition, % at 10 µM; AID 602139; shares compounds with BoNT-F LC inh; 3% of 720 active; multiplex microsphere protease assay, flow cytometry; in the data active means inhibition above about 32%
BoNTF LC inh 1 – BoNT/F light chain protease inhibition; multiplex microsphere protease cleavage assay, flow cytometry; inhibition, % at 10 µM; AID 602140; 720 tested, under 10 active; shares compounds with BoNT-F LC inh; call rule not given here
LF protease CP1 – inhibitors of Bacillus anthracis lethal factor protease; 720 tested, under 10 active; shares compounds with BoNT-F LC inh; multiplex microsphere protease cleavage assay, LF; inhibition, % at 10 µM; call rule not given here
Starred values were filed as active, the others as inactive; ? = inconclusive; nt = not tested or not shown. Most compounds without a hit are left out; they make up all but 6.6% or so of the library. Unless noted, no stated cut-off is given here; in the data, active means inhibition above about 30%; inconclusive means no clear call, values can overlap the other calls; inactive means below that.

SMILES	Autofluor counter	BoNT A protease	GDH-TPI inh	BoNT-F LC inh	FBA Mtb inh	Anthrax LF prot	BoNT-A LC CP1	BoNTF LC inh 1	LF protease CP1
Cc1ccc(S(=O)(=O)c2cc(C)cc(S(=O)(=O)Nc3ccc(C(=O)O)cc3)c2C)cc1	3745	-2.1	-2.2	39.4*	0.7	5.6	0.3	0.6	0.3
Cc1ccc(S(=O)(=O)N2CCN(C(=O)COC(=O)c3cnc(C)cn3)CC2)c(C)c1	4080	4.4	-9.5	2.9	-2.5	1.7	nt	nt	nt
CC(C)(C)c1cc(C(=O)CCN2CCOCC2)cc(C(C)(C)C)c1O	3215	-3.3	7.0	5.1	-0.8	18.5	1.1	-2.8	-4.4
Cc1ccc(C)c(Nc2nc(-c3ccncc3)nc3ccccc23)c1	3520	0.4	10.7	41.6*	0.7	-2.4	-1.8	-0.4	-2.7
Cc1ccc(/C=N/NC(=O)c2nn(C)cc2Cl)cc1	2018	-1.5	10.3	-26.3	1.0	-0.9	nt	nt	nt
CC(=O)Nc1cc2c(cc1NC(=O)Cn1nc(-c3ccc(F)cc3)ccc1=O)OCCO2	6443	-0.7	-0.8	3.8	-1.9	-0.7	nt	nt	nt
Cc1ccc(S(=O)(=O)N(CC(=O)NCc2ccncc2)Cc2ccccc2F)cc1	2926	-1.5	0.7	34.8*	-0.1	9.9	-0.4	-3.2	-1.9
COc1ccc(CNC(=O)c2ccc(-c3c(C)noc3C)c3ccoc23)cc1OC	3583	0.2	8.2	7.3	2.4	2.6	nt	nt	nt
CC(C)n1c2ccccc2c2nc3ccccc3nc21	4635	54.8*	25.9	2.4	-0.7	27.1	24.7	2.7	11.8
COc1cccc(C(=O)NCCn2ccc3ccccc32)c1	5004	4.0	-5.3	3.0	5.3	3.9	0.7	-1.5	3.0
COc1ccc(C2=NOC(C(=O)NCc3ccccn3)C2)cc1 (configuration not stated)	3906	2.9	0.0	72.2*	1.9	4.6	-0.6	-4.0	-1.7
CCN1CCN(c2ccc(S(=O)(=O)N3CCCC3)cn2)CC1	4765	-1.2	-1.9	-6.4	3.8	-3.2	nt	nt	nt
COc1ccc2nc(NC(=O)CSC(C)C(=O)Nc3cc(C)on3)sc2c1 (configuration not stated)	4402	84.8*	-10.8	?	1.1	?	0.7	-0.9	1.8
Cn1ccnc1C(O)c1cc(C(C)(C)C)c(O)c(C(C)(C)C)c1 (configuration not stated)	6965	25.3	2.5	14.3	-3.1	31.7*	4.2	-0.4	1.5
Cc1ccc(-c2cc(NC(=O)CSc3n[nH]c(N)n3)n(-c3ccccc3)n2)cc1	4856	0.5	5.2	3.7	2.1	-3.8	nt	nt	nt
CCCN1CCc2c(sc3nc(SC)n(-c4ccccc4)c(=O)c23)C1	5541	33.2*	27.0	27.1	6.6	11.3	6.1	1.9	5.1
CCCc1cc(=O)[nH]c(SCC(=O)N2CCOCC2)n1	3084	-1.8	0.8	15.6	1.6	6.6	nt	nt	nt
Cc1nn(-c2nnc(NC3CCCCC3)nn2)c(C)c1Br	2147	34.7*	2.6	8.0	2.1	10.2	17.2	0.1	14.0
O=C(NCc1ccccc1)c1noc2c1CCCC2	5510	4.7	3.4	35.2*	1.4	4.6	0.4	-5.6	1.9
Cc1nn(-c2ccccc2)c(C)c1/C=N/NC(=O)CSc1nnc(SCc2cccc3ccccc23)s1	2046	-1.4	18.4	-0.9	0.1	-1.6	nt	nt	nt
COc1ccc(C(=O)c2sc3nc(C)cc(-c4cccs4)c3c2N)cc1	3055	56.4*	11.0	16.8	-1.8	20.2	27.6	7.7	13.5
COc1ccc(-c2nc(CN(CC3CCC(=O)N3)C(C)C)c(C)o2)c(C)c1C (configuration not stated)	3958	-1.6	7.3	0.0	9.6	-8.6	nt	nt	nt
Cn1c(-c2ccsc2)c(-c2cccs2)c2cc(-c3ccc4[nH]ccc4c3)ccc21	4128	-1.0	29.0	-4.3	6.1	-2.0	nt	nt	nt
CCc1ccccc1NC(=O)C1(S(=O)(=O)c2ccc(C)cc2)CC1	5992	-0.6	-3.9	2.6	-0.9	-1.0	nt	nt	nt
COCCN(C(=O)c1ccccc1)c1nnc(-c2cccnc2)s1	4193	1.6	-3.7	35.5*	-1.8	5.3	0.8	-2.2	0.8
Cc1cc(C)nc(SCc2ccc(Cl)cc2)n1	3562	2.5	-5.1	-11.8	1.4	31.7*	0.5	-3.3	2.5
CCCSC1=C(C#N)C(c2ccc(OC)cc2)C2=C(CC(C)(C)CC2=O)N1 (configuration not stated)	3459	-0.5	16.1	-5.6	4.4	1.3	nt	nt	nt

Source: PubChem BioAssay
